Results filed as inconclusive are left out. The source made the active and inactive calls. Calls follow the shape of the dose curve; as a rule, active = well fitted curve in the direction sought with a large enough effect; inconclusive = small, poorly fitted or top-dose-only effect, or another doubt; inactive = no such curve, though single readings can be large; an effect the other way counts as inactive or inconclusive.

We go through 17 molecules from PubChem BioAssay (NCATS).

The target of assay [1] is Luciferin 4-monooxygenase (Photinus pyralis) (UniProt P08659). The assay can be described thus: Biochemical firefly luciferase enzyme assay for NPC (AID 624030).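 Also: purified P. pyralis luciferase at 10 nM with luciferin and ATP substrate; nearly all actives have a fitted effect of over 70% in size.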 The following applies: purified P. pyralis luciferase, luminescence, 5 min; series mostly up to 58.6 µM. The gist of the method: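 Direct inhibition of firefly luciferase enzyme (10 nM final, 50 mM Tris Acetate) assessed by luminescence within 5 minutes. Percent activity scaled between DMSO and PTC124 positive control, with concentration-effect curves classified by fit quality and response.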
Luciferin 4-monooxygenase (Photinus pyralis), sequence (P08659 whole entry, looked up): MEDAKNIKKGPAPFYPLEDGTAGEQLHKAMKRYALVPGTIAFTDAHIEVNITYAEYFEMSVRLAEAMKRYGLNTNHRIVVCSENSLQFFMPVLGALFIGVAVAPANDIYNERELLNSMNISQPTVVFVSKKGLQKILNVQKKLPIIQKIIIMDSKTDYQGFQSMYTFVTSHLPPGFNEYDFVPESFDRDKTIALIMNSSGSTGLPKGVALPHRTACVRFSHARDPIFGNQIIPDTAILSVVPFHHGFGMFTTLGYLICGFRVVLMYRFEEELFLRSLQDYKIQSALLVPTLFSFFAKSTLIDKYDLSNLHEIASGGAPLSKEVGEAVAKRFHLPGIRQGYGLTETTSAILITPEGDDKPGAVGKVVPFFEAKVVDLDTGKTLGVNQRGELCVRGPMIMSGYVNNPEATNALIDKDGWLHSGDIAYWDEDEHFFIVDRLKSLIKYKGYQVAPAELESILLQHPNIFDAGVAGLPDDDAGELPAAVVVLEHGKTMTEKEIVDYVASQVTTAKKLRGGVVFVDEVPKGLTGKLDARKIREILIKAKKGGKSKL

The nature of assay [2]: S16 Schwann cell viability assay (CellTiter-Glo assay) (AID 624031). Also: nearly all actives have a fitted effect of over 70% in size. Also: potency is read from the fitted curve at half-maximal effect. The following applies: S16 rat Schwann cells viability, 24 h; series mostly up to 57.5 µM. In a few lines:
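Untransfected S16 rat Schwann cells; compound 24 h, 37 °C/5% CO2; CellTiter-Glo ATP luminescence. % activity vs no-cell wells and DMSO controls (0%); concentration-effect curves classed by r2, response magnitude, activity.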

For assay [3], the target named is Voltage-gated inwardly rectifying potassium channel KCNH2 (Homo sapiens) (UniProt Q12809). Description: qHTS Assay for Small Molecule Inhibitors of the Human hERG Channel Activity (AID 588834).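 Also: lower thallium flux fluorescence means stronger hERG block; nearly all actives have a fitted effect of over 50% in size.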 Also: potency is read from the fitted curve at half-maximal effect. The following applies: U2OS BacMam hERG, FluxOR thallium flux fluorescence; series mostly up to 46.1 µM. In a few lines:
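Step 1: BacMam hERG transduction of U2OS, 4 hrs RT. Step 2: overnight 37 °C, plate 2000 cells/well, 4 hr. Step 3: FluxOR load, compound 10 min, stimulate, read fluorescence.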
A general note: In qHTS, concentration-response curves come from the screen itself.

Voltage-gated inwardly rectifying potassium channel KCNH2 (Homo sapiens), sequence (Q12809 whole entry, looked up): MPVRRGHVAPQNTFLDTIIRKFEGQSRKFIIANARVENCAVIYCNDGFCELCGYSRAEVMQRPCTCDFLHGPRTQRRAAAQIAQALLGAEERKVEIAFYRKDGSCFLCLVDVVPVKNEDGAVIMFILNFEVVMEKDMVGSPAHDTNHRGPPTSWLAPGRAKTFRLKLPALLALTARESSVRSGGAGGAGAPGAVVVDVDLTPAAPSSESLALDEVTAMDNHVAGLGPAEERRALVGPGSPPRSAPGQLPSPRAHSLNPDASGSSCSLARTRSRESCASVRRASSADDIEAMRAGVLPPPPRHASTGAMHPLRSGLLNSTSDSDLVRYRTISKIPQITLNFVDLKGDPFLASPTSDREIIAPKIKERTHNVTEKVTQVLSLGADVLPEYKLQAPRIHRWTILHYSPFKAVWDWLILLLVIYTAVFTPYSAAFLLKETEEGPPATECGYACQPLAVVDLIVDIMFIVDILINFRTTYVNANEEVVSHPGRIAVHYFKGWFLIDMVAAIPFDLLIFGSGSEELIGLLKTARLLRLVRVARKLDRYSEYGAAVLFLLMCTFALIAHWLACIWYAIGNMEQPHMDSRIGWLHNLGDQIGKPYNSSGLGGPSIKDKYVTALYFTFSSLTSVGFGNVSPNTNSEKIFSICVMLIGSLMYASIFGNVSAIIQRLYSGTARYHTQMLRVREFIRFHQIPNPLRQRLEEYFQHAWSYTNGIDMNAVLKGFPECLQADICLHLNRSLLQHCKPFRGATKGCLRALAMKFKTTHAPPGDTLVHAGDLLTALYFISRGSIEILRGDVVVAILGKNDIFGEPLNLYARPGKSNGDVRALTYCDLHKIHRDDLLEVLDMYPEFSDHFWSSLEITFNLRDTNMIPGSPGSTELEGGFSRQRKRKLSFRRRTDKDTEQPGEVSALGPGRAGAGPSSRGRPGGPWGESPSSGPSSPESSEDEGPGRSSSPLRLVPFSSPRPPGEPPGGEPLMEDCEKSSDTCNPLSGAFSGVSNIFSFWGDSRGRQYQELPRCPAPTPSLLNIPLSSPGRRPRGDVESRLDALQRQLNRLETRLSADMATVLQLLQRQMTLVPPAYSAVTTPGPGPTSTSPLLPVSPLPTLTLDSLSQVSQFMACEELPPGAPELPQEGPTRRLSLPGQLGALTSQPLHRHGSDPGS

As for `CNC(=O)OCC[N+](C)(C)C`, the Potency entry in assay [1] and in assay [2] was “inactive” in each case.

Consider `CCCCCCCCCC(=O)O[C@H]1CC[C@H]2[C@@H]3CCC4=CC(=O)CC[C@]4(C)[C@H]3CC[C@]12C`, for which the Potency result in assay [3], in assay [1] and in assay [2] was “inactive” in each case.

As for `CN1C2CCC1CC(OC(c1ccccc1)c1ccc(Cl)cc1)C2` (stereo not given), the Potency in assay [3] is 0.501 µM (active); in assay [2], 20.3 µM (active). Besides, in assay [1], the Potency result was “inactive”.

For `c1ccc(C2(N3CCCC3)CCCCC2)cc1`, the Potency result in assay [1] and in assay [2] was “inactive” each time.

For `C[N+]1(C)C2CCC1CC(OC(=O)c1c[nH]c3ccccc13)C2` (stereo not given), the Potency entry in assay [1] and in assay [2] was “inactive” each time.

With `COc1ccc2c3c1O[C@H]1C(=O)CC[C@H]4[C@@H](C2)N(C)CC[C@]314`, the Potency result in assay [3], in assay [1] and in assay [2] was “inactive” in each case.

`COC([CH2][Hg])CNC(=O)c1ccccc1OCC(=O)O` (stereo not given): the Potency entry in assay [3] and in assay [2] was “inactive” in each case.

On to `O=S(=O)(O)c1cc(O)ccc1O`, for which the Potency entry in assay [3], in assay [1] and in assay [2] was “inactive” each time.

For the molecule `O=C(CCl)c1ccc(Oc2ccc(C(=O)CCl)cc2)cc1`, the Potency entry in assay [3] and in assay [2] was “inactive” throughout.

In the case of `c1ccc2sc(SNC3CCCCC3)nc2c1`, the Potency entry in assay [3] and in assay [2] was “inactive” in each case.

On to `CCCC(C)C1(CC)C(=O)NC(=O)NC1=O` (stereo not given), for which the Potency entry in assay [3], in assay [1] and in assay [2] was “inactive” each time.

As to `Clc1ccc(C2(Cn3cncn3)OCCO2)c(Cl)c1`, the Potency result in assay [3], in assay [1] and in assay [2] was “inactive” each time.

Turning to `CCOc1ccc2c3c1O[C@H]1[C@@H](O)C=C[C@H]4[C@@H](C2)N(C)CC[C@@]341`, the Potency entry in assay [1] and in assay [2] was “inactive” throughout.

For the molecule `Clc1ccc(Cl)cc1`, the Potency result in assay [3], in assay [1] and in assay [2] was “inactive” each time.

In the case of `O=[N+]([O-])c1cc(I)c(O)c(I)c1`, in assay [2], the Potency result is “inactive”.

For the molecule `c1ccc2cc(CC3=NCCN3)ccc2c1`, the Potency entry in assay [1] and in assay [2] was “inactive” in each case.

Take `CCC1(c2ccccc2)C(=O)NC(=O)N(C(=O)c2ccccc2)C1=O` (stereo not given): the Potency result in assay [1] and in assay [2] was “inactive” in each case.
